This is an account of results in the OligoGym collection.
Also: reference of the scale not given here.

For one experiment, the target named is ATP2B3. As to the kind of experiment: pooled miR-30 sensor sort-seq; sequence = guide strand. To be noted: shRNA.
The sequence TAAAACATATTTATGAACTGAA displayed a sensor-assay potency score (higher = more potent) of -0.383.

For TTCCTCACCATGTCGTCCCGGT, the sensor-assay potency score (higher = more potent) is -0.00689.

TTAAACAAGGACATCAGGGAAC showed a sensor-assay potency score (higher = more potent) of -0.472.

TTCTTTTGAACTCTTGGCCCTG registered a sensor-assay potency score (higher = more potent) of -0.519.

TTGAAGAACACAAAGACCCTCA registered a sensor-assay potency score (higher = more potent) of 0.724.

The next experiment has as its target ATP2C2. Described as above. Conditions: shRNA.
Turning to TTAAACACTTCTCCGAACTGAG, the sensor-assay potency score (higher = more potent) is -0.019.

In turn, TAAGAGGAAAAACTGATCCGGT gave a sensor-assay potency score (higher = more potent) of -0.305.

In turn, TAGAGGAACATGTGGTTCCTGA showed a sensor-assay potency score (higher = more potent) of -0.803.

For the sequence TCATCTTCACAGACACACCAGA, the sensor-assay potency score (higher = more potent) was -0.317.

In turn, TTCTGCTCTGAACTGAATGGAA registered a sensor-assay potency score (higher = more potent) of -0.474.

TTGTACATGGTGCAGTAGCGGA registered a sensor-assay potency score (higher = more potent) of -1.45.

As to TACGACATCACCAGGAACCAGT, the sensor-assay potency score (higher = more potent) was -0.544.

For TCATCTTAAACACTTCTCCGAA, the sensor-assay potency score (higher = more potent) is -0.15.

As for TTGTGCTTTGGGCTGGTCCTGA, the sensor-assay potency score (higher = more potent) is -0.105.

As to TTCCTCTTCGTCCTTCTCCAGC, the sensor-assay potency score (higher = more potent) was -1.04.

The sequence TTTAATATCACTTAAGTCCATC showed a sensor-assay potency score (higher = more potent) of -0.736.

The target in another experiment is ATP6V0A1. Described as above. Conditions: shRNA.
Take ATAACAGACATCTTCATCTTAA: the sensor-assay potency score (higher = more potent) was -0.304.

In turn, TTGGAAAACATTCACATCTGGA had a sensor-assay potency score (higher = more potent) of 0.211.

TAAGTCACGAAACTGAACCTTT displayed a sensor-assay potency score (higher = more potent) of -0.177.

Sequence TTTATTCTGGAACTCAACCCAG yielded a sensor-assay potency score (higher = more potent) of -0.592.

For TTGGAGATCATCAATCCTGGTA, the sensor-assay potency score (higher = more potent) stood at 0.0241.

As to TTATTCTGGAACTCAACCCAGT, the sensor-assay potency score (higher = more potent) was found to be 0.03.

For the sequence TCTCTTTCTCAACAAATCGAAG, the sensor-assay potency score (higher = more potent) is -1.57.

In the case of TTATTGGTAGCAATGTTCCAAA, the sensor-assay potency score (higher = more potent) is -1.08.

Regarding TATAAGTAAACATCGGCCGTAC, the sensor-assay potency score (higher = more potent) is 0.244.

TTGAATAACCAGACTCTGGGTA: the sensor-assay potency score (higher = more potent) amounted to 0.472.

TCTAAGTCAATCATGTCCCGGG registered a sensor-assay potency score (higher = more potent) of 0.648.

Sequence TTTATTGGTAGCAATGTTCCAA displayed a sensor-assay potency score (higher = more potent) of 0.458.

On to TAAGCATCTACTATGTTCTGAA, for which the sensor-assay potency score (higher = more potent) turned out to be 0.161.

As for TTCCGCACTTTGATGAACCAGA, the sensor-assay potency score (higher = more potent) was -0.516.

TTTCTGAGTCACATCTATGTTG displayed a sensor-assay potency score (higher = more potent) of -0.762.

Regarding TGACACAACAATAAGCAGCCTC, the sensor-assay potency score (higher = more potent) was -0.151.

TTTCTCAACAAATCGAAGCTTT displayed a sensor-assay potency score (higher = more potent) of 0.0812.

TTATAAGTAAACATCGGCCGTA gave a sensor-assay potency score (higher = more potent) of -0.196.

TTTTAATTCGGTCAGTTCCAGG showed a sensor-assay potency score (higher = more potent) of -1.24.

The sequence TTTCTGTCCAGAATACAACATT gave a sensor-assay potency score (higher = more potent) of -0.792.

Sequence TTTCTTCACATCTTCTAACTTC had a sensor-assay potency score (higher = more potent) of -0.0928.

As for TTAAACAGCAGCATCCAAGGTA, the sensor-assay potency score (higher = more potent) is 0.712.

The sequence AATACAACATTGAATAACCAGA displayed a sensor-assay potency score (higher = more potent) of -1.17.
